# Hit rate of the full screen: of about 330,000 compounds, about 4,200 (1.3%) were called active. Inconclusive results (about 6%) are left out. The list comes from a sample in which actives are over-represented; it also holds similar structures and randomly drawn compounds. Values without a mark were called inactive. The call rests on the fitted dose curve; in most records, active means well fitted activation curve with a large enough effect; inconclusive means small, poorly fitted or top-dose-only effect; inactive means no such curve, though single readings can be large or run the other way.
# Test: qHTS screen for small molecules that induce genotoxicity in human embryonic kidney (HEK293T) cells expressing luciferase-tagged ELG1; further: nearly all actives have a fitted effect of over 60% in size; on activity change, positive = activation: % of control where 0% means no effect
# Conditions: HEK293T ELG1-luciferase reporter, luminescence, 16 h; series mostly up to 46 µM; activity change, positive = activation: at the top concentration
# Procedure, shortened: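 16 hr compound incubation (37 °C, 5% CO2) of HEK293T cells carrying luciferase-tagged ELG1; luciferase then measured by ONE-Glo luminescence after 30 min at RT.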
# Potency means the concentration at half of the fitted maximal effect.
Structure (SMILES),"activity change, positive = activation",Potency
O=C(COc1ccccc1F)Nc1nc(-c2ccccn2)cs1,7.21%,–
O=C(Nc1ccccc1)c1ccco1,10.5%,–
O=C(CCNC(=O)c1ccccc1Cl)NN=Cc1ccco1,3.81%,–
C=CC[C@@H](CC(=O)N[C@H](CO)Cc1ccccc1)C(=O)N[C@@H](COC(=O)[C@@H](CC=C)Cc1ccc(F)cc1)Cc1c[nH]c2ccccc12,0.481%,–
COc1ccc(C(=O)NCc2nnc(SCCOc3ccccc3)n2C)cc1,-7.93%,–
CC(C)Cn1c(SCC(=O)Nc2ccc(Cl)cc2F)nc(O)cc1=O,0.616%,–
CC(=O)c1ccc(NC(=O)CSc2nc3ccccc3c(=O)n2CCCN2CCOCC2)cc1,15.5%,–
COc1ccc(CC(=O)N[C@@H]2c3cc(OC)c(OC)cc3C[C@H]2OCc2ccccc2)cc1,-1.99%,–
COc1ccc2oc(=O)c(C(=O)N3CCCC3)cc2c1,-0.134%,–
CCOc1ccccc1/C=N/Nc1nc2ccccc2o1,7.08%,–
Cc1cc(NC(=O)CSCC(=O)NC(C)c2ccccc2)no1 (stereo unspecified),1.08%,–
CCc1c(C)sc(NC(=O)c2ccc(Br)o2)c1C(=O)OC,-1.84%,–
COc1ccc(/C=N/OCC(=O)N(Cc2ccccc2)c2ccccc2C(=O)O)cc1,1.68%,–
O=c1c2c(nc3nc[nH]n13)CCC2,4.12%,–
O=C(Nc1nc2ccccc2s1)c1ccc2c(c1)OCO2,–,0.58 µM (active)
COc1ccc2c(c1OC)C(=O)c1ccccc1C2=O,–,5.17 µM (active)
CC(=O)Nc1ccc(/C=N/NC(=O)c2cccs2)cc1,–,16.4 µM (active)
Cn1c(SCC(=O)c2ccccc2)ncc(C(=O)Nc2ccc(F)cc2)c1=O,-8.49%,–
CCOc1ccc(Br)cc1S(=O)(=O)Nc1ccc(S(=O)(=O)Nc2cc(C)on2)cc1,0.63%,–
C[C@H](CO)N1C[C@H](C)[C@@H](CN(C)Cc2ccc(-c3ccccc3)cc2)Oc2ccc(NC(=O)Cn3cnnn3)cc2C1=O,-0.487%,–
CCCCOc1ccc(C(=O)NCC(=O)OCC(=O)c2c(N)n(C)c(=O)n(C)c2=O)cc1,0.582%,–
O=C1COc2ccc(C(=O)COC(=O)CCOc3ccccc3)cc2N1,-1.34%,–
CSc1ccccc1NC(=O)c1cc(Cl)sc1Cl,-0.581%,–
Cn1c(N)c(C(=O)COC(=O)c2ccc3ccccc3c2)c(=O)n(C)c1=O,-2.01%,–
COc1ccc(-n2cnc3cc(C(=O)NC4CCCC4)ccc32)cc1,12.1%,–
CC(CNC(=O)Cn1cnc2c(OCc3ccccc3)ncnc21)c1ccccc1 (stereo unspecified),1.33%,–

Structure (SMILES),"activity change, positive = activation",Potency
CCN(CC(=O)NC(C)C)C(=O)c1cc(S(=O)(=O)N2CCCCC2)ccc1N1CCCCC1,2.3%,–
CC(=O)Nc1ccccc1NC(=O)c1cc(C)cc(C)c1,0.5%,–
O=C(NCCCn1ccnc1)c1cc(-c2ccccc2)on1,–,14.6 µM (active)
O=C(Nc1ccccc1N1CCOCC1)c1csc2c1CCCC2,0.737%,–
COc1ccc(/C=N/Nc2nc3ccccc3o2)cc1OC,–,2.59 µM (active)
CC(C)N(C(=O)[C@H]1C[C@H](CC(=O)NC(C)(C)C)C(=O)N2CCc3c([nH]c4ccc(Cl)cc34)[C@]12C)C(C)C,-3.2%,–
CCOc1cccc(C(=O)Nc2nnc(-c3cccs3)s2)c1,–,1.16 µM (active)
Nc1ccc(-c2sc(N)nc2-c2ccccc2)cc1,0.398%,–
COc1cccc(NC(=O)COC(=O)c2ccc3ccccc3n2)c1,-0.83%,–
C=CCn1c(SCc2c(C)noc2C)nc2sc3c(c2c1=O)CCC(C)C3 (stereo unspecified),0.713%,–
Cc1ccccc1CC1(CO)CCCN(C(=O)c2cc(-c3ccccc3)no2)C1 (stereo unspecified),-1.39%,–
COc1cc(OC)cc(C(=O)NCC(=O)OCC(=O)NC(C)CCc2ccccc2)c1 (stereo unspecified),4.19%,–
COc1cccc(NC(=O)CSc2nnc(C3CCCCC3)n2N)c1,-1.51%,–
CN1CN(C)c2ccc([N+](=O)[O-])c3cccc1c23,-8.83%,–
Cc1ccc(C(=O)NC2CCCC(C)C2C)cc1S(=O)(=O)N1CCCCC1 (stereo unspecified),–,18.3 µM (active)
O=C1CC2(CCCC2)C(=O)N1CN1CCN(S(=O)(=O)c2ccc(F)cc2F)CC1,-1.8%,–
Cc1ccccc1Nc1nc(N)nc(CN2CCN(c3ccccn3)CC2)n1,-6.82%,–
Cc1ccccc1C(=O)Nc1ccccc1Sc1ccccc1,1.91%,–
Cc1ccc(C)c(C(C)NC(=O)C2CCCO2)c1 (stereo unspecified),-2.35%,–
Cc1ccc(-c2nc3ccccc3[nH]2)cc1N,–,1.64 µM (active)
Cc1ccc(N2C(=O)N3[C@@H]4c5ccccc5OC[C@@H]4[C@@H](c4ccccc4)[C@@]3(C)C2=O)cc1,-0.332%,–
COc1ccc(S(=O)(=O)Nc2cccc3c2O[C@H](CN(C)S(=O)(=O)c2ccc(OC)cc2)[C@@H](C)CN([C@H](C)CO)C3=O)cc1,-0.316%,–
O=C(Nc1ccc2oc(-c3ccc4ccccc4c3)nc2c1)c1cccs1,–,2.91 µM (active)
CNc1nc(Nc2ccc(C)c(Cl)c2)nc(N)c1[N+](=O)[O-],–,10.3 µM (active)
O=C(CN1C(=O)NC(Cc2c[nH]c3ccccc23)C1=O)Nc1ccccc1C(F)(F)F (stereo unspecified),1.08%,–
OC(c1nnc(-c2ccccc2)o1)c1cccs1 (stereo unspecified),-5.58%,–

Structure (SMILES),"activity change, positive = activation",Potency
Cn1c(=NC(=O)c2cnccn2)sc2ccccc21,–,8.2 µM (active)
N#Cc1nc(-c2cccc3ccccc23)oc1N,9.19%,–
COc1ccc(CNC(=O)C[C@H]2C[C@H](C(=O)N3CCOCC3)[C@@]3(C)c4[nH]c5cc(CCC(=O)N(C)C)ccc5c4CCN3C2=O)cc1OC,8.67%,–
CCCc1cc(=O)oc2c(C)c(OCC(=O)NCc3ccccn3)ccc12,0.193% [at 9.26 µM],–
Cc1cccc(NC(=O)COc2ccccc2C)n1,–,18.4 µM (active)
O=C(COc1ccc(Br)cc1F)NCC1(N2CCCCC2)CCCCC1,0.0074%,–
COc1ccccc1N(CC(=O)Nc1ccc(C)cc1Cl)S(=O)(=O)c1cccs1,-2.65%,–
COc1ccc(S(=O)(=O)N(C)C[C@@H]2Oc3ccc(NC(=O)Nc4c(C)noc4C)cc3C(=O)N([C@H](C)CO)C[C@@H]2C)cc1,3.81%,–
COc1ccc(C(=O)CC(=O)c2ccc(C)cc2)c(O)c1,-0.576%,–
Cc1nc2cc(-c3ccc(F)cc3)nn2c(N2CCOCC2)c1C,10.7%,–
O=C(Nc1sc2c(c1C(=O)O)CCC2)c1ccccc1F,3.4%,–
O=C(Cn1cnc2c(OCc3ccccc3)ncnc21)NCCCn1ccnc1,0.984%,–
CC(Oc1ccc2c(-c3ccccc3)cc(=O)oc2c1)C(=O)NC(Cc1c[nH]c2ccccc12)C(=O)O (stereo unspecified),2.46%,–
COc1cc(/C=N\Nc2nc(-c3cccs3)c(NC(C)=O)s2)ccc1O,-3.28%,–
Cc1ccc2nc(N3CCN(C(=O)c4ccco4)CC3)sc2c1,11.9%,–
O=C(C(=O)N1CCc2ccccc2C1)N1CCc2ccccc2C1,3.73%,–
C=CCNC(=O)c1ccccc1SCc1c(C)noc1C,10.9%,–
CC1Sc2ccc(C(=O)NCc3ccccc3Cl)cc2NC1=O (stereo unspecified),2.84%,–
Fc1ccc2nc(N3CCCCC3)sc2c1,–,7.31 µM (active)
C=CCN(C(=O)Nc1ccc2c(c1)nc(C)n2C)c1ccccc1,16.1%,–
CC(C)(C)C(=O)Nc1ccc(-c2cn3cccnc3n2)cc1,–,18.3 µM (active)
Cc1cccc(-n2ncc3c(=O)[nH]c(SCC(=O)Nc4cc(C)on4)nc32)c1,-3.13%,–
CC(=O)c1ccc2c(ccc3ccccc32)c1,–,23.1 µM (active)
COc1ccc(-c2c(C#Cc3ccsc3)c3cc(-c4ccc(CN5CCOCC5)cc4)ccc3n2C)cc1,0.314%,–
Cc1noc(C)c1-c1ccc2ncnc(NC(C)c3ccco3)c2c1 (stereo unspecified),–,16.4 µM (active)
CC1CCCC(NC(=O)c2cc(S(=O)(=O)N3CCCCC3)ccc2Cl)C1C (stereo unspecified),-3.83%,–

Structure (SMILES),"activity change, positive = activation",Potency
COc1ccc(OCC(=O)NNC(=O)C2CCC2)cc1,0.166%,–
COc1cc(/C=C2\Oc3ccc(C#Cc4ccc(O)cc4)cc3C2=O)cc(OC)c1,13.2%,–
CC1O[C@@H](OC2C(O)C(C)O[C@H](OC(=O)[C@]34CCC(C)(C)C[C@H]3C3=CCC5[C@@]6(C)CC(O)C(O[C@@H]7OC(CO)C(O)[C@@H](O)[C@@H]7O)[C@@](C)(C(=O)O)C6CC[C@@]5(C)[C@]3(CO)CC4)C2O[C@H]2OC(C)[C@@H](O[C@@H]3OCC(O[C@@H]4OC(CO)C(O)[C@H](O)C4O)[C@@H](O)[C@@H]3O)[C@H](O)C2O)C(O)C(O)C1O (stereo partly specified),-0.551%,–
COc1ccc2nc3n(c(=O)c2c1)-c1ccc(Cl)cc1C(=O)NC3Cc1ccccc1 (stereo unspecified),1.76%,–
Cc1nc2cc(NCc3cccs3)ccc2n1C,28.1%,–
CN(c1ccccc1)S(=O)(=O)c1cc(C(=O)N2CCN(c3ncccn3)CC2)ccc1Cl,-4.11%,–
COC(=O)[C@]1(Cc2ccccc2)N[C@H](CN(C)S(=O)(=O)c2ccc(F)cc2)[C@@H]2C(=O)N(Cc3ccccc3)C(=O)[C@@H]21,-1.12%,–
O=C(CCN1C(=O)c2ccncc2C1=O)Nc1ccc2c(c1)OCCO2,4.24%,–
CCCc1cc(C(=O)Nc2ccc(Cl)cn2)cs1,–,2.31 µM (active)
Cc1ccc(Cl)cc1NC(=O)c1ccccn1,5.69%,–
O=C(CNC(=O)c1ccco1)NNC(=O)c1ccc(Br)cc1,-1.29%,–
O=C1CCC/C=C\C[C@@H](CC(=O)N(CCO)Cc2ccccc2)C(=O)NCCO1,3.48%,–
CCOc1ccccc1Nc1nnc(SCC(=O)NCC2CCCO2)s1 (stereo unspecified),-2.62%,–
O=C(COC(=O)c1ccccc1C(=O)c1ccccc1)c1ccco1,-0.249%,–
COc1ccc(Cl)cc1NC(=O)COC(=O)c1ccc(Br)o1,1.48%,–
Cc1noc(NS(=O)(=O)c2ccc(N/C=C/C(=O)c3ccccc3)cc2)c1C,19.6%,–
CCCCNc1c(-c2ccc(OC)c(Sc3ccc(OC)cc3)c2)nc2ccc(Cl)cn12,-4.18%,–
C/C(CC(=O)Nc1ccc(N(C)C)cc1)=N\NC(=O)c1ccccc1F,12.6%,–
COc1cc(/C=C/C(=O)Nc2ccc(OC)c(S(=O)(=O)N3CCOCC3)c2)ccc1OCC#N,-5.08%,–
C=CCC[C@H](Cc1ccc(F)cc1)C(=O)OC[C@@H](Cc1c[nH]c2ccccc12)NC(=O)[C@H](CC=C)CC(=O)N[C@H](CO)Cc1ccccc1,-3.43%,–
Cc1ccc2nc(-c3ccc(NC(=O)CN(C)S(=O)(=O)c4ccccc4)cc3)sc2c1,–,5.8 µM (active)
CCc1ccc(NC2Nc3cc(C)nn3S2)cc1 (stereo unspecified),–,9.2 µM (active)
Cc1cc2nc(SCCN3CCOCC3)[nH]c2cc1C,–,18.4 µM (active)

# — PubChem BioAssay AID504466 (National Center for Advancing Translational Sciences (NCATS), 2011)
